Source: PubChem (National Center for Advancing Translational Sciences (NCATS))
Pf growth 96h: Primary qHTS for delayed death inhibitors of the malarial parasite plastid, 96 hour incubation | P. falciparum luciferase reporter growth, 96 h | AID 504834, 2011 | Potency, µM (top dose mostly 28.7 µM), most hits filed as inhibitors | 320,000 compounds, 6.9% hits
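Cell-based qHTS: luciferase-tagged P. falciparum in erythrocytes (2% hematocrit, 0.05% parasitemia final) incubated with compounds for 96 hours, 37 C, 5% CO2; luciferase detection reagent then added and luminescence measured.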
Pf growth 48h: Primary qHTS for delayed death inhibitors of the malarial parasite plastid, 48 hour incubation; P. falciparum luciferase growth in erythrocytes, 48 h; Potency, µM (series often up to 28.7 µM), hits mostly inhibitors; 310,000 compounds, 5.9% hits
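Growth was read as firefly luciferase luminescence after a 48 h, 37 C, 5% CO2 exposure of compounds to reporter-bearing P. falciparum cultures (0.1% parasitemia, 2% hematocrit final) in Albumax-supplemented RPMI 1640.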
CHX counter: Cycloheximide Counterscreen for Small Molecule Inhibitors of Shiga Toxin. cell reporter, cycloheximide protein synthesis inhibition counterscreen. max response, %. 300,000 compounds, 12% hits; in the data active means max response mostly above about 13%, no sharp cut-off; inactive means mostly below about 14%; further: read at 38.3 µM for the half of the compounds with a filed dose
Shiga inhibitor: A qHTS for Small Molecule Inhibitors of Shiga Toxin | AID 2315, 2010 | 290,000 compounds, 9.2% hits | inhibition, % at 38.7 µM | Vero cells, Shiga toxin protein synthesis inhibition reporter; in the data active means inhibition mostly above about 28%, no sharp cut-off; inactive means mostly below about 43%
Numbers stand for hits; 0 = inactive; ? = inconclusive; - = no result given; + = active, no number. Rows were chosen to be rich in hits. Some 21% of all compounds tested hit in one or more screens of this group. Unless noted, the call rests on the fitted dose curve; in most records, active means well fitted inhibition curve with a large enough effect; inconclusive means small, poorly fitted or top-dose-only effect, or another doubt; inactive means no such curve, though single readings can be large or run the other way.

SMILES	Pf growth 96h	Pf growth 48h	CHX counter	Shiga inhibitor
C=C(C)C(=O)OCC(=O)NCc1ccccc1	?	0	36	114
CNc1ccccc(-c2ccc3cc4c(cc3n2)OCO4)c1=O	0	0	66	59
O=C(O)c1cccc(S(=O)(=O)N(Cc2ccccc2)c2cccc(C(F)(F)F)c2)c1	0	0	0	0
NS(=O)(=O)c1ccc(CCNC(=O)CSc2nc3ccsc3c(=O)n2CCCCCC(=O)O)cc1	0	0	0	0
O=C1c2ccccc2C(=O)N1CCCc1c[nH]c2ccccc12	0	0	17	0
O=C(CCl)Nc1cc(-c2ccccc2)nn1-c1ccccc1	6.6µM	-	28	0
CCC(CO)Nc1ncnc2c1cnn2-c1ccc(Cl)cc1 (stereo unspecified)	0	-	40	0
Cc1ccc(Nc2nc(N)c3ccccc3n2)cc1Cl	0	?	43	-
Cc1ccc(N(CC(O)Cn2c3ccccc3c3ccccc32)S(C)(=O)=O)c(C)c1 (stereo unspecified)	-	4.7µM	0	0
CC(C)CC1c2[nH]c3ccccc3c2CCN1C(=O)C1CCOCC1 (stereo unspecified)	0	4.7µM	0	0
COc1ccc(C2CC(c3ccccc3OC(C)=O)=NN2C(C)=O)cc1 (stereo unspecified)	0	?	30	49
COc1ccc(-c2nnc(SCc3cccc(C#N)c3)o2)cc1	-	0	0	0
C=CCSc1ncnc2c1oc1nc3c(cc12)COC(C)(C)C3	0	0	15	0
Cc1cc(C)n2nc(SCc3ccccc3)nc2n1	0	0	0	0
O=C(CSc1n[nH]c(-c2cccs2)n1)NCCc1ccccc1	0	0	-	-
CCCS(=O)(=O)Nc1cccc(-c2nc3cccnc3s2)c1	0	0	28	57
O=C(NC1CCS(=O)(=O)C1)c1ccc(S(=O)(=O)N2CCCCC2)cc1 (stereo unspecified)	0	0	0	0
CC(C)c1ccc(/C=N/NC(=O)c2cccc(Cl)c2)cc1	?	0	49	+
CN(C)CCNC(=S)Nc1ccc(-c2nc3ccccc3[nH]2)cc1	?	0	46	122
O=C(/C=C/c1cccs1)Nc1ccncc1	0	0	44	63
COc1cc(SC)ccc1C(=O)Nc1nc(C)cc(C)n1	?	0	0	0
COc1ccc(NC(=O)c2coc3ccccc23)cc1OC	0	0	20	71
CC(=O)c1cccc(NC(=O)COC(=O)c2ccc3c(c2)OCO3)c1	0	0	-	-
CS(=O)(=O)c1ccc(C(=O)NCC(c2ccco2)N2CCCCC2)cc1 (stereo unspecified)	0	0	0	0
CN=c1scc(C)n1/N=C/c1ccc(O)cc1	-	0	38	117
SMILES	Pf growth 96h	Pf growth 48h	CHX counter	Shiga inhibitor
COc1ccc(NC(=O)c2cc3ccccc3o2)cc1	?	0	39	94
Cc1ccc(-c2ccccc2)n1-c1cccc(C(=O)O)c1	0	0	66	163
CC(=O)Nc1cccc(NC(=O)C(C)N2c3cccc4cccc(c34)S2(=O)=O)c1 (stereo unspecified)	0	0	0	0
Cc1ccc(/C=N/c2sc3c(c2C#N)CCC3)o1	?	?	0	0
COc1cc(C(=O)NC(CCSC)C(=O)OCC(=O)C(C)(C)C)cc(OC)c1OC (stereo unspecified)	0	0	0	53
NNC(=O)C12CC3CC(C1)CC(n1ncnn1)(C3)C2	0	0	0	0
CCOC(=O)c1[nH]c2ccc(OC)cc2c1NC(=S)N1CCN(c2cccc(C)c2C)CC1	0	?	17	0
CCCCNC(=O)/C(C#N)=C/c1ccc2c(c1)OCCO2	0	0	47	50
Cc1ccc(CNC(=O)C2CCCN(S(=O)(=O)c3ccc(F)cc3)C2)cc1 (stereo unspecified)	?	0	0	0
CCOCCc1nnc(NC(=O)Cc2c(F)cccc2Cl)s1	0	0	0	0
Cc1nc2ccccc2cc1C(=O)N/N=C/c1ccco1	0	0	0	0
CCN(CC)c1ccc(NC(=O)c2cnccn2)cc1S(=O)(=O)Nc1ccc(OC)cc1	?	?	0	0
Cc1cccc(S(=O)(=O)c2c(C)cc(C)[nH]c2=O)c1	0	0	30	0
CCN1C(=O)[C@@H]2C(C(=O)c3cnccn3)=NN[C@@H]2C1=O	0	0	0	0
O=C(Nc1ccc(S(=O)(=O)N2CCCCCC2)cc1)c1ccc(Br)o1	0	?	0	0
CNc1ccc(Br)cc(C(=O)/C=C/c2cc(OC)ccc2OC)c1=O	0	?	0	0
CC(C)(C)n1nnnc1SCC(=O)Nc1nn(-c2ccccc2)nc1C(N)=O	?	0	0	0
